USP30 inh: inhibitors of human USP30 deubiquitinase; Q70CQ3; purified USP30, Ub-rhodamine cleavage fluorescence; inhibition, % at 25 µM; actives 5.3% (n = 47,000); AID 1645860
USP10 inh: inhibitors of human USP10 deubiquitinase; inhibition, % at 20 µM; purified USP10, Ub-rhodamine fluorescence, 60 min; Q14694; AID 1645856; actives 1.1% (n = 47,000)
USP17 inh: inhibitors of human USP17 deubiquitinase; purified USP17, Ub-rhodamine cleavage fluorescence, 3 h; inhibition, % at 50 µM; A8MUK1; actives 6.5% (n = 47,000)
Target sequence (A8MUK1 whole entry, looked up): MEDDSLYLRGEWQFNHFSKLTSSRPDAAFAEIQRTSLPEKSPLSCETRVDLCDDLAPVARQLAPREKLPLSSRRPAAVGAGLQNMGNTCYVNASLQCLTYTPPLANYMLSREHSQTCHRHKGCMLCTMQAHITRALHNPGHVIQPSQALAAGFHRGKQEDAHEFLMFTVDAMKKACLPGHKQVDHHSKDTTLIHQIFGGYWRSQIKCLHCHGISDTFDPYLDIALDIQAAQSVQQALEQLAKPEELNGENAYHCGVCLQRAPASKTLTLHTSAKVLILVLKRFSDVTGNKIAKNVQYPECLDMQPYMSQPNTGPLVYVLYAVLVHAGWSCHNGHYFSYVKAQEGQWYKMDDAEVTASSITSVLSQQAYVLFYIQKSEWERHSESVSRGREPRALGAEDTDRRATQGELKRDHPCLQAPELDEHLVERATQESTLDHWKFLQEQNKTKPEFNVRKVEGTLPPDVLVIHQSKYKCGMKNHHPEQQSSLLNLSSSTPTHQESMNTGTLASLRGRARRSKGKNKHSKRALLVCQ
USP8 inh: inhibitors of human USP8 deubiquitinase. purified USP8, Ub-rhodamine cleavage fluorescence, 30 min. actives 4.2% (n = 47,000). inhibition, % at 20 µM. P40818
USP28 block: human USP28 deubiquitinase inhibition; Q96RU2; purified USP28, Ub-rhodamine cleavage fluorescence, 30 min; inhibition, % at 25 µM; actives 3% (n = 47,000); AID 1645857
Starred values were filed as active, the others as inactive; i = inactive. A selection: hits, their analogues and other compounds. The true share with any hit is near 14%. Cut-off read from the data, not from the text of the source: active = inhibition above about 30%; inactive = the rest.

SMILES | USP30 inh | USP10 inh | USP17 inh | USP8 inh | USP28 block
Cc1c(O)c(O)c(O)c(C=O)c1C=O | 70* | -13 | 62* | 4 | 68*
COc1cccc(CNC(=O)CCc2nnc3c(=O)n(-c4cccc(F)c4)ccn23)c1 | 5 | -2 | 9 | -19 | -2
CC(C)[C@@H](NC(=O)C1CCN(C(=O)[C@H](N)Cc2ccccc2)CC1)C(=O)NCc1ccccc1F | 43* | -5 | 12 | -3 | 15
O=S1(=O)NC(=NCCc2ccc(Cl)cc2)c2ccccc21 | 29 | 7 | 35* | 15 | 9
COc1cccc2c1OCC(C(=O)NCc1ccc(F)cc1)=C2 | -14 | 0 | 0 | 2 | 51*
O=C(CCCCCn1c(=O)[nH]c2ccccc2c1=O)Nc1ccccc1Br | 35* | 9 | 16 | 18 | 3
Cc1nn2c(S(=O)(=O)Nc3ccc(F)c(F)c3)c(C)nc2s1 | -3 | -1 | -3 | -2 | -10
Cc1cc(C)cc(N(CC(=O)NCc2ccc3c(c2)OCO3)C(=O)c2ccc3c(c2)OCCO3)c1 | 36* | 9 | 24 | 13 | 19
Cc1ccccc1NC(=O)Nc1cccc(-c2nnc(-c3ccccc3)o2)c1 | 4 | 25 | 3 | 51* | 4
COc1ccccc1-c1nc(-c2nnn(Cc3ccc(C)cc3)c2C)no1 | 30* | 13 | 4 | 5 | 72*
CN(C(=O)c1cnco1)[C@H]1CC[C@@]2(C)C[C@H](c3ccccc3)C[C@](C)(O2)[C@@H]1O | 5 | -1 | 17 | 19 | 5
Cc1ccc(OCC(=O)N(C)Cc2nc(-c3ccccc3)no2)c(Br)c1 | 11 | 9 | 4 | 7 | -2
COc1ccc(CCNc2nc(-c3ccccc3)cc(-c3ccccc3)c2C#N)cc1OC | 26 | 7 | 37* | 3 | -2
CCC(=O)N1Cc2ccccc2CC2(CCCN2CC2CCNCC2)C1 (centres undefined) | 4 | 1 | -12 | -170 | 0
O=C(Nc1ccccc1-c1nc2ccccc2[nH]1)c1sc2ccccc2c1Cl | 4 | 33* | 83* | 59* | -6
Cc1ccc(OC(=O)c2cn(-c3ccccc3)nc2-c2cccnc2)cc1 | 45* | 10 | 55* | -14 | -4
NC(=O)c1cccc(NS(=O)(=O)c2ccccc2)c1 | -1 | 2 | -9 | 2 | -15
O=C(c1ccco1)C1C2C(=O)N(c3cccc(C(F)(F)F)c3)C(=O)C2C2c3ccccc3C=CN12 (centres undefined) | i | -3 | -128 | -73 | -193
Cc1ccc(N2CCO[C@@H]3CN(Cc4cccc(C)n4)CC[C@@H]3C2)nn1 | -249 | -5 | -64 | -93 | -62
CC(NC(=O)C(c1ccccc1)c1ccccc1)c1ccc(-c2ccccc2)cc1 (centres undefined) | -11 | 3 | -8 | -15 | -8
C[C@H](NC(=O)Cc1ccccc1F)c1nc2cc(-c3ccccc3F)ncn2n1 | 64* | 40* | 42* | 39* | 37*
CC(C)OCCCn1c(=O)c2ccccc2n2c(CCC(=O)NCCc3c[nH]c4ccccc34)nnc12 | 28 | -1 | 37* | 19 | 18
CNS(=O)(=O)c1cc(C(=O)NCc2ccccc2)ccc1Cl | 20 | 1 | 3 | 0 | 9
Cc1nc(N2CCN(C/C=C/c3ccccc3)CC2)c2c(C)c(C)sc2n1 | -41 | 0 | -16 | -3 | -11
Cc1c(C)n(-c2ccccc2)c2ncn(CC(=O)NCc3ccc(F)cc3)c(=O)c12 | 40* | 12 | 10 | 7 | -3
SMILES | USP30 inh | USP10 inh | USP17 inh | USP8 inh | USP28 block
Cc1ccc(N(Cc2nc3nc(C)cc(=O)n3[nH]2)S(=O)(=O)c2ccccc2)cc1 | 24 | 1 | 11 | 16 | 4
COc1cccc(OCCCSc2nc3ccccc3[nH]2)c1 | 2 | 14 | 9 | 0 | 41*
COc1cccc(NC(=O)Cn2cnc(NC(=O)c3ccccc3)n2)c1 | 12 | 1 | 7 | 6 | 6
CC(C)C1Nc2ccc(C(=O)NCc3ccccc3)cc2NC1=O (centres undefined) | -7 | 6 | 36* | 0 | 0
O=C(c1ccc(Cl)cc1F)N1CCN(Cc2cc(=O)n3ccsc3n2)CC1 | 11 | 4 | 5 | -8 | 12
COc1ccccc1OC(C)C(=O)Nc1noc(-c2ccccc2)n1 (centres undefined) | 18 | 3 | 1 | 8 | 3
N#Cc1ccc(OCC(=O)NC(Cc2ccccc2)c2nc3ccccc3[nH]2)cc1 (centres undefined) | 9 | -2 | 12 | 36* | 3
Cn1c(=O)n(Cc2ccccn2)c(=O)c2cnc(-c3ccc(Cl)cc3)nc21 | -16 | -5 | -1 | -16 | -3
O=C(c1ccc2cc[nH]c2c1)N1CCCC(c2n[nH]c(C3CC3)n2)C1 (centres undefined) | 0 | -3 | -3 | -11 | 0
CNc1cc(C)nc(C2CN(C(=O)c3ccc4n[nH]nc4c3)CCO2)c1 (centres undefined) | 5 | 5 | 9 | 1 | 2
CNc1nc2c(c(=O)n1C)CN(C(=O)Nc1cccc3ccccc13)CC2 | -27 | 21 | 71* | 90* | 43*
O=C1CC(c2noc(-c3ccccn3)n2)CN1c1ccc(F)cc1 (centres undefined) | 4 | 1 | -8 | 0 | -8
O=C(c1cc(-c2ccc(Cl)cc2)n[nH]1)N1CCN(c2ccccn2)CC1 | 43* | 23 | 45* | 66* | 13
O=C(Nc1ccccc1)c1sc(-c2ccccc2)nc1-c1ccccc1 | 19 | 4 | 6 | 9 | 5
COc1cc(OC)cc(C(=O)Nc2n[nH]c(C)c2-c2cccc(C)c2)c1 | 16 | 2 | -9 | -39 | 27
Oc1cccc(-c2cc(CC3(NC4CCCCC4)COC3)no2)c1 | -27 | -2 | -12 | -18 | -10
Cc1ccc(N2CCN(C(=O)CCC3=NS(=O)(=O)c4ccccc4N3)CC2)c(C)c1 | -9 | -1 | 3 | -2 | 12
O=C(Nc1nc2ccc(F)cc2s1)c1cc(Cl)sc1Cl | -4 | 26 | 3 | 70* | 5
Cc1nc2ccc(C(=O)N3CCCC3c3nc(C)c4c(n3)N(CC(C)C)C(=O)C4)cc2s1 (centres undefined) | -11 | -4 | 42* | 89* | 0
O=C(c1cccnn1)N1CCCC(c2cncc(Oc3ccccc3)n2)C1 (centres undefined) | 15 | -2 | 2 | 8 | 6
Cc1ccc(C(=O)NCC(=O)Nc2nc3ccccc3[nH]2)cc1 | -3 | 6 | 42* | -3 | 4
NC(=O)C1CCN(C(=O)c2nnn(-c3ccccc3)n2)CC1 | 34* | 0 | 16 | 16 | 14
O=C(O)c1cc([N+](=O)[O-])ccc1N1CCC(Cc2ccccc2)CC1 | 31* | -2 | 0 | -87 | 5
O=C(NCc1ccc2c(c1)OCO2)c1ccc(-c2ccc(N3CCCC3)nn2)cc1 | 0 | 22 | 3 | 16 | 15

Screens: PubChem, Buhrlage Lab, Dana-Farber Cancer Institute and Novartis Institutes for BioMedical Research (Cambridge, Mass)
